According to ChEMBL document CHEMBL4513135, “CO-ADD screening of IQOG CSIS (Spain) compounds”:
The campaign covered roughly 23,000 compounds. About 30 (0.1%) showed an effect of 50% or more. The list comes from a sample in which strong results are over-represented; it also holds similar structures and randomly drawn compounds. Potency and affinity values are given separately.

The compounds below were run on Pseudomonas aeruginosa. Details: Concentration 32 ug.mL-1; ASSAY_TEST Inhibition of Bacterial Growth; detection method Absorption (OD600); MEDIA CAMHB; plate type 384well; NBS; CORNING #3640; time 18 hr.
In the case of `COc1cccc(C2c3c(nc4c(c3N)CCCC4)Oc3ccc4ccccc4c32)c1` (configuration not stated), the Inhibition is reported as 38.82%. In the case of `CCCC(C)NNC(=O)Cc1c[nH]c2ccccc12` (configuration not stated), the Inhibition is reported as 22.46%. `CC1=NC(=Cc2ccccc2)C(=O)S1` showed an Inhibition of 24.56%. With `C#CCN(C)Cc1cc2cc(OCCCCC3CCN(Cc4ccccc4)CC3)ccc2n1C` the Inhibition was 12.81%. Work on `CN(N=O)C(=O)NC1(C(=O)O)CC1c1ccccc1` (configuration not stated) yielded an Inhibition of 47.22%. `COc1ccc(C2c3c(nc4c(c3N)CCCC4)Oc3ccc4ccccc4c32)cc1` (configuration not stated) was tested, and the Inhibition was 16.04%. `CNC(=O)NC1(C(=O)O)CC1c1ccccc1` (configuration not stated) showed an Inhibition of 50.33%. `N#Cc1cc(C#N)c(N2CCCC2)nc1N` gave an Inhibition of 9.99%. Compound `COc1ccc2cc(C3C(C(C)=O)=C(C)Oc4nc5c(c(N)c43)CCC5)c(Cl)nc2c1` (configuration not stated) has an Inhibition of 8.84%. Compound `COC(=O)C1(NC(=O)c2ccccc2)CC1c1ccccc1` (configuration not stated) has an Inhibition of 23.63%. For `COc1ccc(C=C2N=C(c3ccccc3)SC2=O)cc1`, the Inhibition was 50.12%. Work on `O=C(Cc1c[nH]c2ccccc12)NNCc1ccccc1` yielded an Inhibition of 23.11%. `Cl.N#Cc1cc(C#N)c(N2CCCC2)nc1Cl` was tested, and the Inhibition was 9.12%. Work on `Nc1c2c(nc3c1c1ccccc1n3Cc1ccccc1)CCCC2` yielded an Inhibition of 35.2%. Work on `CNC(=O)c1c(Cl)c2cc(OCc3ccccc3)ccc2n1C` yielded an Inhibition of 34.06%. Compound `C#CCN(C)Cc1cc2cc(OCCC3CCN(Cc4ccccc4)CC3)ccc2n1C.Cl` has an Inhibition of 5.95%. `CCOC(=O)/C(C#N)=C\c1ccc([N+](=O)[O-])cc1` showed an Inhibition of 5.37%. In the case of `N#CC1=C(N)Oc2c(ccc3ccccc23)C1c1ccc(O)cc1` (configuration not stated), the Inhibition is reported as 17.58%. `N#Cc1cc(C#N)c(N2CCCC2)nc1N1CCCC1` was tested, and the Inhibition was 50.45%. For `CC(C)NNC(=O)Cc1c[nH]c2ccccc12`, the Inhibition was 53.17%. `C#CCN(C)Cc1cc2cc(OCCCCC3CCN(Cc4ccccc4)CC3)ccc2n1C.Cl` gave an Inhibition of 51.07%. Compound `COc1ccc(C=C2N=C(c3ccccc3)OC2=O)cc1` has an Inhibition of 9.34%.
